# From PubChem
# Compounds with a hit are over-represented: about 2.2% of the library has one in this group of screens.
# FAS-TE inh = inhibitors of human fatty acid synthase thioesterase domain | P49327 | recombinant FAS-TE, OMFH fluorogenic substrate, fluorescence endpoint | inhibition, % at 15 µM | 360,000 compounds, 0.67% hits;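 active means compounds whose normalised, plate-corrected inhibition of enzyme fluorescence in the single-dose primary screen is 50% or more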;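 further: 0% = DMSO with enzyme and 100% = substrate without enzyme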
# H9c2 protect = myocardial damage modulation in H9c2 cells; 360,000 compounds, 0.63% hits; H9c2 cardiomyocytes, H2O2 injury protection, ATPLite, 2 h; protection from H2O2 cell death, % at 20 µM;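 active means compounds giving at least 50% protection of heart cells from peroxide-induced death in the single-dose screen, raw or plate-pattern-corrected value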;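 further: 0% = DMSO wells with peroxide and 100% = DMSO wells without peroxide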
# PLC-beta3 inh = blocks human PLC-beta3 enzyme activity | Q01970 | Purified PLC-beta3, fluorogenic substrate, fluorescence | inhibition, % at 12.2 µM | 370,000 compounds, 0.18% hits | AID 720704; in the data active means inhibition above about 11%;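 further: 0% = median of compound wells on plate and 100% = full blocker control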
# PLCg1 inh = inhibitors of human phospholipase C gamma1. P19174. purified PLC-gamma1, fluorogenic substrate, fluorescence. inhibition, % at 12.2 µM. 370,000 compounds, 0.84% hits; in the data active means inhibition above about 9.5%
# FAS-TE inh conf = confirmation of human fatty acid synthase thioesterase inhibitors. shares compounds with FAS-TE inh. inhibition, % at 15 µM. AID 624325. 2,300 compounds, 45% hits. recombinant FAS-TE, OMFH fluorogenic substrate, fluorescence;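 active means compounds inhibiting the enzyme by at least 50% at 15 µM in any one of the replicates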;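 further: 0% = enzyme with DMSO only and 100% = wells lacking enzyme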
# Numbers without * were called inactive; . = no result given.
SMILES,FAS-TE inh,H9c2 protect,PLC-beta3 inh,PLCg1 inh,FAS-TE inh conf
O=C(Nc1ccccc1)C1=C(c2ccccc2)S(=O)(=O)CCS1(=O)=O,80.0*,-30.7,0.7,-0.3,36.5
O=C(COc1ncnc2ccccc12)Nc1cc([N+](=O)[O-])ccc1Cl,51.2*,-1.8,0.3,2.1,3.4
Cc1cccc(C2CN(C)CCc3c2cc(O)c(O)c3Cl)c1 (stereo unspecified),-0.8,45.1,-0.8,-0.4,.
COc1cc(/C(C)=N/NC(=O)CSc2nnc(C)s2)ccc1O,-8.2,1.6,0.3,3.5,.
CC(C)CC1NC(=O)c2cc3ccccc3cc2-n2c1nc1cc(Cl)ccc1c2=O (stereo unspecified),82.5*,-29.2,-1.2,-0.2,16.6
CC(=O)c1cccc(-c2ccnc3c2CC(C(=O)Nc2ccc(F)c(Cl)c2)O3)c1 (stereo unspecified),60.5*,-8.5,-0.6,-1.6,58.0*
Cc1c(N2C(=O)/C(=C/c3ccc(N(C)C)cc3)N(C)C2=S)c(=O)n(-c2ccccc2)n1C,-27.2,-5.4,-8.0,-0.5,.
C[C@]12C(=O)N(c3ccc(F)cc3)C(=O)N1[C@H]1c3ccccc3OC[C@@H]1[C@H]2c1ccccc1,89.3*,-10.3,3.2,1.7,29.6
CC(C)(C)OC(=O)N[C@@H](CCCCNC(=O)OCc1ccccc1)c1nnc([C@H](CCCCNC(=O)OCc2ccccc2)NC(=O)OC(C)(C)C)o1,65.5*,1.5,.,.,27.0
CCOC(=O)N1CCN(C(=O)C[C@@H]2C(=O)N(Cc3ccc(OC)cc3)/C3=C/CCCCC[C@@]32C(=O)OCC)CC1,.,.,-4.5,0.9,.
CN[C@H]1C[C@@H](c2ccccc2Br)N(C(C)=O)C[C@H]1CO,.,.,1.1,2.2,.
CCS(=O)(=O)c1ccc(-c2csc(-c3ccc(Cl)cc3)n2)c(Cl)c1Cl,70.6*,-23.3,0.7,0.1,52.2*
C#CCN(C[C@H]1[C@H](OC(=O)Nc2cccs2)[C@H](OC(=O)Nc2cccs2)C[C@H]2C(=O)N(c3ccccc3)C(=O)[C@@H]12)S(=O)(=O)c1ccc(C)cc1,53.9*,13.2,-1.7,-1.9,16.4
O=C(/C=C/c1cccc([N+](=O)[O-])c1)NCCc1ccc(F)cc1,51.8*,11.2,2.9,6.8,51.3*
Cc1cc(=O)oc(C)c1C(=O)OCC(=O)c1ccc(Cl)c(Cl)c1,12.3,2.6,-4.5,-5.5,.
COc1ccc(NC(=O)Cn2nnc(C(=O)NCc3ccccc3)c2N)cc1Cl,-3.6,-2.2,7.3,-3.1,.
CCCN(CC(=O)Nc1ccccc1C)C(=O)c1ccc(=O)n(Cc2ccccc2)n1,-1.7,-4.3,-6.0,-1.3,.
O=C(NCC(=O)N(c1cccnc1)C(C(=O)NC1CCCC1)c1ccccc1)c1ccco1 (stereo unspecified),-6.6,4.2,3.5,-0.8,.
COc1cccc(NC(=O)c2cc([N+](=O)[O-])ccc2NC(=O)CNCC2CCCO2)c1 (stereo unspecified),51.7*,10.5,-6.4,-2.3,57.4*
O=C(NC1CCCC1)C(c1ccc(F)cc1)N(C(=O)Cc1cccs1)c1ccc2c(c1)OCCO2 (stereo unspecified),4.3,-4.2,0.8,-0.5,.
CC(C)(C)OC(=O)NCCCC[C@H](NC(=O)c1nc[nH]c1C(=O)NCC(=O)OCc1ccccc1)C(=O)OC(C)(C)C,89.8*,8.3,0.5,2.8,96.3*
O=C(NCCc1cccc(Cl)c1)c1cc([N+](=O)[O-])ccc1Cl,63.6*,3.7,-0.6,2.9,46.2
COc1ccc(-c2csc(N3C(=O)C4C5c6ccccc6C(c6ccccc65)C4C3=O)n2)cc1 (stereo unspecified),63.2*,-3.5,-3.0,2.1,33.8
CC(=O)N1CCCN(C(=O)CN2C(=O)CC(C)(C)S(=O)(=O)c3ccccc32)CC1,.,.,4.4,1.4,.
CN1C(=S)SC(N2OC3C(=O)N(c4ccccc4)C(=O)C3C2c2ccc(Cl)cc2)C1(C)C (stereo unspecified),69.2*,3.4,4.6,3.3,35.0
COc1ccc(NC2=NC(=S)N(c3ccccc3C)C23CCCCC3)cc1,8.6,-14.4,2.1,5.4,.
